This passage reports Percent Effect results from ChEMBL document CHEMBL3988442, “University of Dundee, Small-Polar-MMV Screening Library” (2021).

What all share (set-up): scale not given: direction of the effect not stated beside the values
In assay [1] the target is Protein translocase subunit SecA (Escherichia coli (strain K12)) (UniProt P10408). The assay can be described thus: Assay to Identify E. coli SecA ATPase Inhibitors. The assay is classed as functional. The note with it: 30 µM.
The target in assay [2] is T1, Ubiquitin-activating enzyme e1, putative (Leishmania donovani (strain BPK282A1)) (UniProt E9BSI1).
T1 sequence (whole entry): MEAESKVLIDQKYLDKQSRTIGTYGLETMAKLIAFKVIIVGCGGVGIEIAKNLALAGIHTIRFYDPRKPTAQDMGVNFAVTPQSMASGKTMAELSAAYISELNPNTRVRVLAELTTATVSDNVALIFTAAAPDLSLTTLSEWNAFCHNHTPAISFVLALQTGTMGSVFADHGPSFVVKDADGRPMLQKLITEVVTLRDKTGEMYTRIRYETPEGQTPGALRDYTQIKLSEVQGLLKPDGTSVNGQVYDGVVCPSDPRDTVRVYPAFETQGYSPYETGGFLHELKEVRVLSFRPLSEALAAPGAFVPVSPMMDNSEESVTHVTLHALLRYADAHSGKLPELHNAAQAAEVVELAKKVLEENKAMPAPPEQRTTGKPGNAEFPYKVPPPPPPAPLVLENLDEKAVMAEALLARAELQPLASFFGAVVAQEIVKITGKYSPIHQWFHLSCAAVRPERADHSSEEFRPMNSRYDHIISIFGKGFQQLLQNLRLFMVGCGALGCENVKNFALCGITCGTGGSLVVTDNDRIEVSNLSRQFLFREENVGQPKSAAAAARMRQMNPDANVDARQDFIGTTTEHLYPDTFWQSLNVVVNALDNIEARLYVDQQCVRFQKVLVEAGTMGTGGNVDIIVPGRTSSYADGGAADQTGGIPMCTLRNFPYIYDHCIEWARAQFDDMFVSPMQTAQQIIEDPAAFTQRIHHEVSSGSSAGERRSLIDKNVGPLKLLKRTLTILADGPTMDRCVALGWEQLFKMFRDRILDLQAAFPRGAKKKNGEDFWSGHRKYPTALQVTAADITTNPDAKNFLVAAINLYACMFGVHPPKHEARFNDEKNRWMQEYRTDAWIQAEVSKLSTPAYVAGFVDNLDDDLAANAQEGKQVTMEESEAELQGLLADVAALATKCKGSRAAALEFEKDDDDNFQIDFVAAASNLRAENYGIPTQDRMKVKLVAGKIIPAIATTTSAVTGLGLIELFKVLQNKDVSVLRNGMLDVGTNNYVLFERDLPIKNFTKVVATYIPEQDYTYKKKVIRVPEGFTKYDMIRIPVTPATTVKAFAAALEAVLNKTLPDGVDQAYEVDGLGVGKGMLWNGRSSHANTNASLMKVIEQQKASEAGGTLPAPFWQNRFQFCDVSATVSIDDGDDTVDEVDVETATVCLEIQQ
The assay can be described thus: Leishmania donovani Ubiquitin Activating Enzyme (LdE1). The conditions noted are these: 30 µM. The assay is classed as functional.

Assay [3] addresses Sialic acid-binding Ig-like lectin 9 (Homo sapiens) (UniProt Q9Y336). The assay can be described thus: Hs-Siglec9 ALPHAscreen SOP 20170721. The note with it: 10 µM. Background: In Alpha technology, singlet oxygen from a donor bead excites a nearby acceptor bead.
The test system of another assay is Trypanosoma cruzi. Description: Trypanosoma cruzi phosphomannomutase and mannose-1-phosphate guanylyltransferase assay. The assay is classed as functional. The note with it: 10 µM.
The target of assay [4] is T2, Arginase-2, mitochondrial (Homo sapiens) (UniProt P78540).
T2 sequence (whole entry): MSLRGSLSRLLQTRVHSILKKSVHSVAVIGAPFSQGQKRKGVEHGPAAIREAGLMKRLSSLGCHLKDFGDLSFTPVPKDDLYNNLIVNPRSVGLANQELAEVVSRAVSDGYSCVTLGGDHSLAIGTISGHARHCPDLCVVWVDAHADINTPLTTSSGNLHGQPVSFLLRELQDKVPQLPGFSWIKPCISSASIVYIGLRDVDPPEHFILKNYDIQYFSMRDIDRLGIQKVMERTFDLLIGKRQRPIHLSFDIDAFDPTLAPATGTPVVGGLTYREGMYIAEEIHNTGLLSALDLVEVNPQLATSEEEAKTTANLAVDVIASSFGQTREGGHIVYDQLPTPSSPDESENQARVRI
Description: in vitro enzyme assay to detect the production of urea directly proportional to the activity of Arginase II. Note: in the data most compounds retested in dose-response had high values. The assay is classed as functional.

Assay [5] deals with T3, Proteasome subunit beta (Trypanosoma cruzi) (UniProt O96673).
T3 sequence (whole entry): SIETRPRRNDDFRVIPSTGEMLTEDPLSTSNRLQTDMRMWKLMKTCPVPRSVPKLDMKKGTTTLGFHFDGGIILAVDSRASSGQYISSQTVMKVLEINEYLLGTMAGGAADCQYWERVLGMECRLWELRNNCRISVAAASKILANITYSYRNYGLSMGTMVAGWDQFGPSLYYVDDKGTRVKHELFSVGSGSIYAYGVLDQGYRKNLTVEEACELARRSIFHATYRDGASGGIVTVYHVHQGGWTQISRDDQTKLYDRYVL
Description: Trypanosoma cruzi proteasome chymotrypsin-like activity (TcProtChymo) assay. Note: in the data most compounds retested in dose-response had high values. The assay is classed as functional. The note with it: 9.37 µM.

For the next assay, the species on record is Homo sapiens. The assay can be described thus: To identify inhibition of the IFN signalling (Jak-Stat) pathway via expression of an eGFP reporter gene under the control of an IFN-stimulated response element (ISRE) containing MxA promoter. The assay is classed as functional. The conditions noted are these: 30 µM. For orientation: A reporter such as luciferase makes a cellular process visible.

The target in assay [6] is T4, Tyrosyl-tRNA synthetase, putative (Trypanosoma cruzi (strain CL Brener)) (UniProt Q4DSP6).
T4 sequence (whole entry): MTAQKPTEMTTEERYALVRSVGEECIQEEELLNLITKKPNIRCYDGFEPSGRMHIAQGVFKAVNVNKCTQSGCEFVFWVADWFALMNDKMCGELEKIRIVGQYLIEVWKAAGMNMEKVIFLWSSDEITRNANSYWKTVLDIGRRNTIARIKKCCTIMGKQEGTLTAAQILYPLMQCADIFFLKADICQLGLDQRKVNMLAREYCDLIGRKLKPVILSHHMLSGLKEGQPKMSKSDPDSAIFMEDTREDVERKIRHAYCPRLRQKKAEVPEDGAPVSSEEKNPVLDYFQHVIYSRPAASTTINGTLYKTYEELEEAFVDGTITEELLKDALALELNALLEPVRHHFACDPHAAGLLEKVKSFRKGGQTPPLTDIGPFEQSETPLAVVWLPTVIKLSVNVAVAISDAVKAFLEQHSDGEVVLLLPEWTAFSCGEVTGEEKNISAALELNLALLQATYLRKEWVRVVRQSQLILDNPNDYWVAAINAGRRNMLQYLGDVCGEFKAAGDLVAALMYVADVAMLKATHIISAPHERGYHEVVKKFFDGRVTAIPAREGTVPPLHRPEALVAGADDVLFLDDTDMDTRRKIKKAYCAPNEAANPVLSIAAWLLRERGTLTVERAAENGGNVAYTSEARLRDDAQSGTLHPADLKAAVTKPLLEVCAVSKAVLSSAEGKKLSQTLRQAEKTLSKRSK
Description: Trypanosoma cruzi tyrosyl tRNA synthetase (TcYRS) _High Tyrosine SOP. Note: in the data most compounds retested in dose-response had high values. The assay is classed as functional. The conditions noted are these: 30 µM.

Assay [7] has as its target T4, Tyrosyl-tRNA synthetase, putative (Trypanosoma cruzi (strain CL Brener)). The assay can be described thus: Trypanosoma cruzi tyrosyl tRNA synthetase (TcYRS) SOP. The assay is classed as functional. The note with it: 30 µM.
Assay [8] concerns the target Chromo domain-containing protein 1 (Saccharomyces cerevisiae (strain ATCC 204508 / S288c) (Baker's yeast)) (UniProt P32657). The assay can be described thus: ScCHD-1 Enzyme Inhibition Assay. Note: in the data most compounds retested in dose-response had high values. The note with it: 30 µM. The assay is classed as functional.
For a further assay, the system named is N/A. Description: Trypanosoma cruzi proteasome luciferase counter-screen. The assay is classed as functional. The conditions noted are these: 9.37 µM.
Assay [9] addresses AMP-activated protein kinase, AMPK (Homo sapiens) (UniProt P54646+O43741+P54619+Q9UGJ0+Q9Y478+Q13131+Q9UGI9). Description: AMP-dependent Kinase enzyme assay. An in vitro enzyme assay that detects ADP turnover that is directly proportional to AMPK activity. This uses naive AMPK that is activated during the assay with MK-8722. The assay is classed as functional. The note with it: 30 µM.

Values joined by “and” are separate entries in the source; they are usually repeats but may differ in a detail not shown here. Identical values can stand only once. For part of these data: Potency and affinity values are given separately.

Sequence of Sialic acid-binding Ig-like lectin 9 (Homo sapiens) (Q9Y336 whole entry): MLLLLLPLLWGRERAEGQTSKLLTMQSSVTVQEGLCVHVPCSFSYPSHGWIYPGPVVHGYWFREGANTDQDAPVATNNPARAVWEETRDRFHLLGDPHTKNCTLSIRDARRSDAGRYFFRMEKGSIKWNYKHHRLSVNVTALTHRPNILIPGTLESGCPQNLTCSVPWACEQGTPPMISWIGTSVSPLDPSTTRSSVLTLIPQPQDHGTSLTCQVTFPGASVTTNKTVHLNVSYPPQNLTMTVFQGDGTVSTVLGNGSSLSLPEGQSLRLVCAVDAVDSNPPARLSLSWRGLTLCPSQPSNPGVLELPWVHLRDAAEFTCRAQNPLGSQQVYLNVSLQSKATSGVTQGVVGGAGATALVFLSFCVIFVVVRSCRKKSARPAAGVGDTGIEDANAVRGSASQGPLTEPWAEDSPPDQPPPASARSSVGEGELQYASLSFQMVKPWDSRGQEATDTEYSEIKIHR
Sequence of Chromo domain-containing protein 1 (Saccharomyces cerevisiae (strain ATCC 204508 / S288c) (Baker's yeast)) (P32657 whole entry, the tested form may be a part): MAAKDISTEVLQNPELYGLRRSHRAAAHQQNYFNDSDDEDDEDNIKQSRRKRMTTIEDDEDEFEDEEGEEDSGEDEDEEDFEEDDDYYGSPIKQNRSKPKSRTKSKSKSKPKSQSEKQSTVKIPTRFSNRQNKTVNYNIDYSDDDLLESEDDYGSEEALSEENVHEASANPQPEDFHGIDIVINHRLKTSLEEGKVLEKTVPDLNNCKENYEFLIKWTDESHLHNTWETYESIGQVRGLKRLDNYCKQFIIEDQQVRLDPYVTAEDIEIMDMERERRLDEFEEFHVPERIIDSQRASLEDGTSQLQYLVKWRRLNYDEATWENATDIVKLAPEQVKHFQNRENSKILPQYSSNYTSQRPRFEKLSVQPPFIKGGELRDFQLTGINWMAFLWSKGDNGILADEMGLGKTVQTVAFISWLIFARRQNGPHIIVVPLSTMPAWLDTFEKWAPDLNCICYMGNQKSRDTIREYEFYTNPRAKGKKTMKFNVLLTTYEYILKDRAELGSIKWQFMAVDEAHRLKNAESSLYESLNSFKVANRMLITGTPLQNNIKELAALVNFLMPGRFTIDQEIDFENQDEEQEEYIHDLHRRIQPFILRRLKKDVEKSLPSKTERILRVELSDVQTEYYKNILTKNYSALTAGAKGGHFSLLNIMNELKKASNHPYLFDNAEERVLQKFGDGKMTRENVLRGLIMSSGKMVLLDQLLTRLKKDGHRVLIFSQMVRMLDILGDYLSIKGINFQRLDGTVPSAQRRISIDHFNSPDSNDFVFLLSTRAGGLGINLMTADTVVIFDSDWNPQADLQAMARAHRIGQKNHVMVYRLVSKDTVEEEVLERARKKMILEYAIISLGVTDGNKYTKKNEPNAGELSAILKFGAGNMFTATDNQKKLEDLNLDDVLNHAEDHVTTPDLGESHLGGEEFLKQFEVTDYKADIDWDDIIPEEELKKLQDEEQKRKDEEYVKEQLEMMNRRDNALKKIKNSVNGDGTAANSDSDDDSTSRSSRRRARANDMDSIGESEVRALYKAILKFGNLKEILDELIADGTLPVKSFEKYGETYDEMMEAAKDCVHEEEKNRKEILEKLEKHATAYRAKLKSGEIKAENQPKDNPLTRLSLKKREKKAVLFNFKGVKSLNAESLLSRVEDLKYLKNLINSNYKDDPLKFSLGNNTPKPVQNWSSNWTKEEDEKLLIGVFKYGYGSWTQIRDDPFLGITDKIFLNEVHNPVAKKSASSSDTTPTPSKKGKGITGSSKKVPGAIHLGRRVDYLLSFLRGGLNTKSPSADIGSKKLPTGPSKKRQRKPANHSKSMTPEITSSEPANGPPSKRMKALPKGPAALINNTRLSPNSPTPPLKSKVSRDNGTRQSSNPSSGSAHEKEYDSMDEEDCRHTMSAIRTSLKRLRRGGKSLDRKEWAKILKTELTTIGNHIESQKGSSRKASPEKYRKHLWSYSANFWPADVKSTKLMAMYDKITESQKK
Sequence of Protein translocase subunit SecA (Escherichia coli (strain K12)) (P10408 whole entry): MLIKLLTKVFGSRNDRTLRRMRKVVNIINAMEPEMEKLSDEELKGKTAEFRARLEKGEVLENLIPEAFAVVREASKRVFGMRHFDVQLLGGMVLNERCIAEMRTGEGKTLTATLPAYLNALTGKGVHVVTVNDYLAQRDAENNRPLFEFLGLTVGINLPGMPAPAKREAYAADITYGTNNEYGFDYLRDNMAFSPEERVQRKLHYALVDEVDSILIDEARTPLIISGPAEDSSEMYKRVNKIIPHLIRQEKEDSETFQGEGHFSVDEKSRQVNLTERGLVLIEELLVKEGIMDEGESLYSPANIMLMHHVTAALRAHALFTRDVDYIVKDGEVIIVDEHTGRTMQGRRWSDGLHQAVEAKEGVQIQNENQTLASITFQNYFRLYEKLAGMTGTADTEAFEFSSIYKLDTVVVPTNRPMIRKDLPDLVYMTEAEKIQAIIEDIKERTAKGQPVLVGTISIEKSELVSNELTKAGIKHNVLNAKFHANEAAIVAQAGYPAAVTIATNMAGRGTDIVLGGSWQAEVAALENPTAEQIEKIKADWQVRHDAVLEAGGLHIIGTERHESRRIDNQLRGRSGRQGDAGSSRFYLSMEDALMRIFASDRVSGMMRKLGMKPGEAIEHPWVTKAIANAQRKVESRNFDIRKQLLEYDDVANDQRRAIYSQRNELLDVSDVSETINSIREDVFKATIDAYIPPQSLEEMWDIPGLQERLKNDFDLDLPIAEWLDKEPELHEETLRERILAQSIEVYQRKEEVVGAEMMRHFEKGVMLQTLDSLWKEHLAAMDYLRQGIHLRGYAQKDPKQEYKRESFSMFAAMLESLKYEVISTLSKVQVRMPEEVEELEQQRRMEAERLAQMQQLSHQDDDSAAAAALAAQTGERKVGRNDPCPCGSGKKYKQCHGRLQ

`CCNC(=O)c1ccnc(NCC2COc3cc(OC)ccc3C2)c1` (configuration not stated): the Percent Effect was -6.93% in [1]; 5.41% in [2]; 2.93% in assay [3]; -3.78% with Trypanosoma cruzi; 0.54% in assay [4] (30 µM); -1.05% in assay [4] (33.3 µM). The Percent Effect in [5] was 23.6%; in the assay filed under Homo sapiens, 24.8%; in assay [6], 2.66%; in assay [7], 7.32%; in assay [8] it was -4.55%.
Take `CN(C)[C@H]1CCCCN(C(=O)CCc2csc(N)n2)C1`: the Percent Effect is -6.59% in [1]; 2.7% in assay [2]; -1.59% in assay [3]; 1.46% in the assay with Trypanosoma cruzi; 2.7% in [4] (30 µM); -0.35% in assay [4] (33.3 µM). Also, the Percent Effect in [5] is 9.76%; in the assay listed under Homo sapiens it was -5.61%; in [6] it was 3.72%; in assay [7] it was 7.32%; in [8], 0.286%.
On to `COc1cccc(-c2nc(CNCCn3cccn3)cs2)c1`, for which the Percent Effect in [1] was -0.562%; in assay [2], -2.56%; in [3], -1.83%; in the assay with Trypanosoma cruzi it was -5.54%; in assay [4] (33.3 µM), 2.46%; in [5], 59.5% and 60.9% and 43.9%. Also, the Percent Effect in the assay on N/A was 31.8% and 30.9%; in the assay listed under Homo sapiens, 37.8%; in assay [6], 4.31%; in assay [7], 6.02%; in assay [8] it was 1.48%.
Consider `CCNC(=O)c1ccc(CNCc2c(C)nn(C)c2N(C)C)cc1`, for which the Percent Effect in assay [1] is -4.63%; in [2], 21.3%; in assay [3], 1.18%; in the assay on Trypanosoma cruzi it was 5.62%; in assay [4] (33.3 µM), -0.444%; in assay [5] it was 22.3%. Besides, the Percent Effect in the assay listed under Homo sapiens is 2.98%; in assay [6], 4.74%; in assay [7], 12.8%; in [8], -11.6%.
`Cc1nc(C)c(C(=O)OCCNc2ncccc2C#N)s1`: the Percent Effect in assay [1] was -3.81%; in [2], 10.4%; in assay [3] it was 12.8%; in the assay with Trypanosoma cruzi, -7.09%; in assay [4] (33.3 µM) it was 1.02%; in [5], 71.6% and 65.6% and 62.3%. Further, the Percent Effect in the assay with N/A is 28.5% and 30.6%; in the assay filed under Homo sapiens, 32.9%; in assay [6] it was 2.94%; in [7], 9.41%; in assay [8] it was 0.0387%.
With `CNC(=O)Cn1cc(C#N)c(=O)c2cc(Br)ccc21`, the Percent Effect in assay [1] was -5.47%; in assay [2], 13.3%; in assay [9], -4.43%; in [3], 16.9%; in the assay with Trypanosoma cruzi it was 7.3%; in [4] (33.3 µM), 7.29%. The Percent Effect in assay [5] was found to be 15.2%; in the assay listed under Homo sapiens it was 9.36%; in assay [6], 3.83%; in assay [7], 13.6%; in [8], 38.7%.
For the compound `O=S(=O)(NCC1(O)CCOc2ccccc21)c1ccc(Br)s1` (configuration not stated), the Percent Effect is -7.03% in assay [1]; 2.74% in assay [2]; 6.4% in assay [9]; -1.37% in assay [3]; -3.72% with Trypanosoma cruzi; -1.82% in [4] (33.3 µM). Also, the Percent Effect was 4.97% in [5], 21.1% in the assay filed under Homo sapiens and -2.54% in [8].
For `CCc1n[nH]c(C2CN(C(=O)c3ncoc3C(C)C)CCO2)n1` (configuration not stated), the Percent Effect is 1.99% in [1]; 15.6% in assay [2]; 8.33% in assay [3]; -0.746% with Trypanosoma cruzi; -2.25% in assay [4] (33.3 µM); 2.46% in [5]. The Percent Effect in the assay listed under Homo sapiens is 17.6%; in assay [6], 2.94%; in assay [7], 18.8%; in assay [8], -8.96%.
For `Cn1ccc(C(=O)NCc2cccc(CN3CCCC3)c2)cc1=O`, the Percent Effect was -1.76% in [1]; 20.8% in assay [2]; 0.574% in assay [3]; 2.05% with Trypanosoma cruzi; -6.35% in [4] (33.3 µM); 19.2% and 18.4% and 34% in assay [5]. In addition, the Percent Effect is 12% and 8.64% with N/A; -14.3% in the assay listed under Homo sapiens; 11.8% in [6]; 30.6% in assay [7]; -13% in assay [8].
Turning to `CN(C)c1cc(CNC(=O)Nc2ccc(F)cc2)ccn1`, the Percent Effect was 2.4% in assay [1]; 17.9% in [2]; -9.83% in [3]; 3.29% in the assay on Trypanosoma cruzi; 0.41% in [4] (33.3 µM); 47.8% and 47.4% and 50.2% in assay [5]. Also, the Percent Effect was 25.9% and 25.6% with N/A; 6.94% in the assay filed under Homo sapiens; 7.18% in assay [6]; 25.3% in assay [7]; -3.18% in [8].
In the case of `CN(C)[C@@H]1CCN(C(=O)NC2CCCC2)[C@H]1Cc1cnn(C)c1`, the Percent Effect is -4.9% in assay [1]; 2.67% in assay [2]; -90.2% in [9]; 5.44% in assay [3]; -0.197% in the assay on Trypanosoma cruzi; 2.1% in assay [4] (33.3 µM). In addition, the Percent Effect is 7.84% in assay [5]; -0.845% in the assay filed under Homo sapiens; 1.06% in assay [6]; -3.85% in [7]; 1.31% in assay [8].
